Screens as filed in PubChem BioAssay.
Vc quorum ag-1 = inducers of Vibrio cholerae quorum light production without autoinducers; V. cholerae BH1578 lux reporter, luminescence, 6 h; actives 0.16% (n = 350,000); AID 588436; activation, % at 18.7 µM; in the data active = activation mostly above about 9.7%, no sharp cut-off
BoNT A protease = inhibitors of Botulinum neurotoxin A light chain protease. AID 588499. actives 0.17% (n = 360,000). multiplex microsphere protease substrate cleavage, flow cytometry. inhibition, % at 10 µM; also: plate controls were buffer without enzyme for full effect and enzyme alone for no effect
Anthrax LF prot = blocks Bacillus anthracis lethal factor protease; inhibition, % at 10 µM; P15917; multiplex microsphere protease cleavage assay, LF; actives 0.12% (n = 360,000); also: plate controls were buffer without enzyme for full effect and enzyme alone for no effect
Autofluor counter = compound fluorescence in toxin protease inhibitor counterscreen; compound autofluorescence counterscreen, microsphere flow cytometry; stronger effect = higher value; fluorescence intensity (concentration not given with the values); actives 3.1% (n = 360,000); AID 624483; in the data active = fluorescence intensity above about 16000
BoNT-F LC inh = inhibitors of Botulinum neurotoxin F light chain protease; Multiplex microsphere protease cleavage assay, flow cytometry; actives 0.22% (n = 360,000); AID 588497; inhibition, % at 10 µM; in the data active = inhibition above about 35%, passing the limit was not always enough; also: plate controls were buffer without enzyme for full effect and enzyme alone for no effect
Vc quorum ag-2 = quorum light induction in BH1578 reporter strain. shares compounds with Vc quorum ag-1. V. cholerae BH1578 lux reporter, luminescence, 6 h. activation, % at 50 µM. 620 tested, under 10 active. AID 602243; call rule not given here
An asterisk follows results filed as active. Shown are actives, neighbours in structure and some others; about 3.5% of the full set was active somewhere. Rule as the data show it, unless noted: active = inhibition above about 30%; inconclusive = no clear call, values can overlap the other calls; inactive = below that.

Screening Cc1ccc(S(=O)(=O)NCCC(=O)NC2CCC(C)CC2)cc1 (stereo not drawn) returned Vc quorum ag-1 -1, BoNT A protease 0, Anthrax LF prot -6, Autofluor counter 3448 and BoNT-F LC inh -5.
Cc1cccc(OC(C)C(=O)NC2CCS(=O)(=O)C2)c1C (stereo not drawn) was read as Vc quorum ag-1 23, BoNT A protease -1, Anthrax LF prot -2, Autofluor counter 6151, BoNT-F LC inh -23 and Vc quorum ag-2 1.
For COc1ccc(N2CCN(C(=O)CSc3nnc4c(C)cc5c(C)cc(C)cc5n34)CC2)cc1 the results were Vc quorum ag-1 0, BoNT A protease 1, Anthrax LF prot 0, Autofluor counter 6079 and BoNT-F LC inh -7.
For C=CC(=O)NC(NC(=O)C=C)c1ccccc1F the results were Vc quorum ag-1 0, BoNT A protease 0, Anthrax LF prot -7, Autofluor counter 4805 and BoNT-F LC inh 0.
O=C(c1ccc(F)cc1)N1CCN=C1c1ccccc1 was read as Vc quorum ag-1 inactive, BoNT A protease 1, Anthrax LF prot 2, Autofluor counter 9350 and BoNT-F LC inh 6.
O=C(Cn1cccc1C(=O)c1ccccc1)NCCN1CCOCC1 was read as Vc quorum ag-1 -1, BoNT A protease 0, Anthrax LF prot 10, Autofluor counter 2533 and BoNT-F LC inh 0.
For O=C(COc1ccc(Br)cc1)Nc1ccccc1N1CCCC1 the results were Vc quorum ag-1 inactive, BoNT A protease 0, Anthrax LF prot 1, Autofluor counter 2471 and BoNT-F LC inh -3.
Screening COC(=O)c1[nH]c2ccc(C)cc2c1NC(=O)Nc1ccc(OC)cc1 returned Vc quorum ag-1 18*, BoNT A protease 0, Anthrax LF prot 0, Autofluor counter 2335, BoNT-F LC inh 0 and Vc quorum ag-2 2.
Screening COc1c(C)cccc1C(=O)Nc1ccc(OCC(=O)N2CCOCC2)cc1C returned Vc quorum ag-1 11, BoNT A protease 2, Anthrax LF prot 2, Autofluor counter 5012, BoNT-F LC inh 5 and Vc quorum ag-2 0.
Cc1ccc(-n2c([C@@H]3C[C@H]3c3ccccc3)n[nH]c2=S)cc1 was read as Vc quorum ag-1 0, BoNT A protease 0, Anthrax LF prot 1, Autofluor counter 2219 and BoNT-F LC inh -3.
Screening CCC(=O)NCCc1nc(-c2ccccc2)no1 returned Vc quorum ag-1 986*, BoNT A protease -1, Anthrax LF prot -7, Autofluor counter 4244, BoNT-F LC inh 5 and Vc quorum ag-2 716.
Screening CCOC(=O)CSc1nc(C)cc(C)c1C#N returned Vc quorum ag-1 17*, BoNT A protease 0, Anthrax LF prot 1, Autofluor counter 2386, BoNT-F LC inh 7 and Vc quorum ag-2 0.
For O=C(Nc1ccc(-c2cn3ccsc3n2)cc1)c1ccc(F)c(S(=O)(=O)N2CCOCC2)c1 the results were Vc quorum ag-1 12, BoNT A protease -2, Anthrax LF prot -6, Autofluor counter 19935*, BoNT-F LC inh -3 and Vc quorum ag-2 0.
`COCc1nnc(NS(=O)(=O)c2ccc(Br)cc2)s1` gave Vc quorum ag-1 28*, BoNT A protease -1, Anthrax LF prot 6, Autofluor counter 9972, BoNT-F LC inh -10 and Vc quorum ag-2 0.
`CCn1nnnc1NCc1ccc(SC)cc1` gave BoNT A protease -1, Anthrax LF prot 1, Autofluor counter 3761, BoNT-F LC inh -1 and Vc quorum ag-2 inactive.
CC1=NN(c2ccccc2)C(=O)C1CCC#N (stereo not drawn) was read as Vc quorum ag-1 0, BoNT A protease 0, Anthrax LF prot -13, Autofluor counter 3307 and BoNT-F LC inh 2.
Screening O=S(=O)(Nc1ccc(-c2csc(-c3ccccc3)n2)cc1)c1ccc(F)cc1 returned Vc quorum ag-1 25*, BoNT A protease -1, Anthrax LF prot -6, Autofluor counter 2125, BoNT-F LC inh -6 and Vc quorum ag-2 0.
For COCCNC(=O)C(NC(=O)C1CCC(C)CC1)C(C)C (stereo not drawn) the results were Vc quorum ag-1 4, BoNT A protease 1, Anthrax LF prot -7, Autofluor counter 4269 and BoNT-F LC inh 7.
CC(=NCCO)c1c(O)n(C2CCCCC2)c(=O)[nH]c1=O was read as BoNT A protease 1, Anthrax LF prot 4, Autofluor counter 3166 and BoNT-F LC inh -2.
